According to PubChem BioAssay (NCI):
Where “and” joins values, the source holds several entries; their conditions need not be identical. Equal entries are not always repeated. About 79,000 compounds went through this panel and 15% of them were active in at least one assay; those are over-represented in the sample as a whole. Calls of active or inactive are those of the source. No stated cut-off is given here; in the data, active means growth inhibition above about 70%; inactive means the rest.

Legend:
[1] = NCI Yeast Anticancer Drug Screen. Data for the rad50 strain (AID 155);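 further: 0% = growth of vehicle-only cultures of the same strain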; conditions: S. cerevisiae rad50 strain growth inhibition, active compounds read high; at 50.0 µM unless noted
How it was run: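 Growth of the mutant yeast was measured after compound exposure and referenced to vehicle-treated cultures.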

[2] = NCI Yeast Anticancer Drug Screen. Data for the mec2-1 strain (AID 157); conditions: S. cerevisiae mec2-1 strain, active compounds read high; at 50.0 µM unless noted
How it was run: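 Yeast mec2-1 mutant treated with compound. Readout: growth inhibition vs vehicle controls.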

[3] = NCI Yeast Anticancer Drug Screen. Data for the sgs1 mgt1 strain (AID 161);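 further: 0% = growth of cultures given vehicle only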; conditions: S. cerevisiae sgs1 mgt1 strain, active compounds read high; at 50.0 µM unless noted
How it was run: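 Mutant yeast exposed to compound; growth scored against vehicle-only wells.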

[4] = NCI Yeast Anticancer Drug Screen. Data for the cln2 rad14 strain (AID 165);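 further: 0% = growth equal to vehicle treated cultures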; conditions: S. cerevisiae cln2 rad14 strain, active compounds read high; at 50.0 µM unless noted
How it was run: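 cln2 rad14 yeast strain; compound exposure; growth inhibition read vs vehicle controls.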

[5] = NCI Yeast Anticancer Drug Screen. Data for the bub3 strain (AID 167); conditions: S. cerevisiae bub3 mutant strain, active compounds read high; at 50.0 µM unless noted
How it was run: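 Whole-cell yeast assay. The mutant strain was incubated with compounds, and growth inhibition was determined by comparison with vehicle-treated cells.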

[6] = NCI Yeast Anticancer Drug Screen. Data for the mlh1 rad18 strain (AID 175); conditions: S. cerevisiae mlh1 rad18 strain growth inhibition, active compounds read high; at 50.0 µM unless noted
How it was run: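 Yeast w/ defined DNA-repair lesions; compound exposure; growth vs vehicle controls → % inhibition.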

Measured: growth inhibition

O=C(CCCCCCCC(=O)NO)NO
inactive: [1] -10.8% | [2] 6.6% | [3] 12.8% | [4] 3.65% | [5] 2.5% | [6] -9.4%

CCCCC(O)CCC (stereo not given)
inactive: [1] -30.4% | [2] -52.4% | [3] -24.8% | [4] 4.85% | [5] -48.7% | [6] -33.5%

O=C(N/N=C/c1ccc2c(c1)OCO2)c1ccccc1
inactive: [1] 12.7% | [2] -11.1% | [3] 6.25% | [4] -35.5% | [5] 1.8% | [6] 22.4%

CCC1CN2CCc3cc(OC)c(OC)cc3C2CC1=O (stereo not given)
inactive: [1] -11.3% | [2] -5.4% | [3] -8.65% | [4] -2.65% | [5] 1.15% | [6] -22.1%

N#Cc1ccc(/C=C(/C(=O)c2ccccc2)c2ccccc2)cc1
inactive: [1] 7.35% | [2] -31.9% | [3] 0.2% | [4] 6.85% | [5] -23.8% | [6] -3.35%

Cc1cc(N(CCC#N)CCC#N)ccc1N=Nc1ccc(S(N)(=O)=O)cc1
inactive: [1] -39.6% | [2] -9.45% | [3] -12.4% | [4] 3.65% | [5] 0.55% | [6] 0.8%

CC(=O)Nc1snc(C)c1[N+](=O)[O-]
inactive: [1] -4.55% | [2] -0.1% | [3] 6.75% | [4] -8.2% | [5] -2.9% | [6] 0.55%

Cc1nc(C(N)=S)sc1C(=O)C/C(=N/N)C(=O)Nc1ccc(Cl)cc1
inactive: [1] 2.05% | [2] -8.55% | [3] 3.2% | [4] -3.65% | [5] -17.8% | [6] -20.9%

CCN(CC)CCCCCCNc1cc(O)cc2cccnc12
inactive: [1] 18.5% | [2] 30.8% | [3] 44% | [4] 8.45% | [5] 11.4% | [6] 14.4%

O=C(Cc1nc2ccccc2o1)C(=O)Nc1cccc(Cl)c1
inactive: [1] -4.25% | [2] 0.9% | [3] -1.95% | [4] -42.2% | [5] 3.65% | [6] 19.1%

Nc1ncnc2c1ncn2C1OC(C(O)CO)C(O)C1O (stereo not given)
inactive: [1] -0.65% and -17.4% | [2] -1.4% and -71.8% | [3] -4.2% and -6.85% | [4] -81.3% and 10.2% | [5] 1.15% and 16.4% | [6] -16.1% and -31.6%

C=C(NC(=O)C(=C)NC(=O)c1csc(C2=NC3c4csc(n4)C4NC(=O)c5csc(n5)C(C(C)(O)C(C)O)NC(=O)C5CSC(=N5)/C(=C/C)NC(=O)C(C(C)O)NC(=O)c5csc(n5)C3(CC2)NC(=O)C(C)NC(=O)C(=C)NC(=O)C(C)NC(=O)C(C(C)CC)NC2C=Cc3c(C(C)O)cc(nc3C2O)C(=O)OC4C)n1)C(N)=O (stereo not given)
inactive: [1] 11.9% and 15.1% | [2] 10.8% and -10.4% | [3] 13.8% and 18.1% | [4] 29.5% and 23.2% | [5] 34.2% and 32.5% | [6] 13.2% and 36.2%

O=C1CCCCC(=O)NCCCCCCN1
inactive: [1] -7.95% | [2] -2.65% | [3] -18.4% | [4] -21.4% | [5] -12.4% | [6] 1.85%

NC1CCC[C@@H](O)[C@H]1O (stereo not given in full)
inactive: [1] -4.9% | [2] 22.9% | [3] 8.7% | [4] -7.1% | [5] 9.6% | [6] -0.55%

C/C(=N\NC(N)=O)c1ccc(Br)c2ccccc12
inactive: [1] -19.1% | [2] 12.9% | [3] -3.35% | [4] 4.05% | [5] 1.05% | [6] -1.2%

C=C1C(=O)OC2/C=C(\C)C(O)/C=C\C(C)(O)CC(OC(=O)/C(C)=C/C)C12 (stereo not given)
inactive: [1] -18% | [2] -37.6% | [3] -3.15% | [4] -2% | [5] -34.8% | [6] -26.8%

C=C1C2CCC3(CCC4C5(C)CCCC4(C=[N+](CCO)C5)C3C2)C1O (stereo not given)
inactive: [1] -20.7% | [2] -22.5% | [3] -27.9% | [4] 14.1% | [5] -17.6% | [6] -28.6%

CC(=C=CC(c1ccccc1)(c1ccccc1)c1ccccc1)CC(c1ccccc1)(c1ccccc1)c1ccccc1
active: [1] 95% | [2] 97.8% | [3] 90.3% | [4] 97.1% | [5] 98% | [6] 94%

O=c1[nH]nc(-c2ccccc2)nc1/C(=N\Nc1ccccc1)c1ccccc1
inactive: [1] 15.5% | [2] -12.3% | [3] 1.05% | [4] 0.85% | [5] 12.5% | [6] 14.7%

COc1ccc(-n2c(CCC(=O)O)nc3c2C(=O)c2ccccc2C3=O)cc1
inactive: [1] 31.6% | [2] 17.6% | [3] 34% | [4] 49% | [5] 14.7% | [6] 14.2%

CCOC(=O)CC1(N)CC2c3ccccc3OC(=O)C2C(=O)N1 (stereo not given)
inactive: [1] 10.6% | [2] 15.1% | [3] 6.15% | [4] 0.45% | [5] -2.8% | [6] -33.6%

Nc1cc(Nc2ccccc2)nc(=O)[nH]1
inactive: [1] -3.1% | [2] -0.55% | [3] -4.85% | [4] -75.2% | [5] -7.1% | [6] 5.2%

COC(=O)c1cc(NC(=O)Nc2cc(C(F)(F)F)ccc2Cl)cc(C(=O)OC)c1
inactive: [1] -24.2% | [2] -32% | [3] -9.65% | [4] -22.9% | [5] -0.55% | [6] -38.2%

CN(C)c1cccc2ccccc12
inactive: [1] -1.25% | [2] 9.1% | [3] 20.7% | [4] -24.3% | [5] 6% | [6] 18.9%

C[N+]1(CCN=C=NC2CCCCC2)CCOCC1
inactive: [1] -11.9% | [2] 10.8% | [3] 16.9% | [4] -12.2% | [5] 17.9% | [6] 14.4%

CC(=O)OCCc1cccnc1/C=N/O
inactive: [1] -12.9% | [2] -22.5% | [3] -1.4% | [4] 20.6% | [5] -16.4% | [6] -5.2%

Cc1ccc(C)n1CCCCCCCn1c(C)ccc1C
inactive: [1] -24.7% | [2] -3.5% | [3] 5.15% | [4] -22.8% | [5] 25.1% | [6] -9.8%

O=[N+]([O-])c1ccc[nH]1
inactive: [1] -6.15% | [2] -9.95% | [3] -4.2% | [4] 15.3% | [5] 3% | [6] 2%

COc1ccc(NS(=O)c2ccccc2)cc1 (stereo not given)
inactive: [1] 10.1% | [2] 1.2% | [3] 3.1% | [4] 6.65% | [5] -2.5% | [6] 7.65%

CC(=O)OC/C(=C/C#N)C1CCC2C3CC=C4CC(OC(C)=O)CCC4(C)C3CCC12C (stereo not given)
inactive: [1] 15.6% | [2] -1.25% | [3] -3.75% | [4] -12.8% | [5] -2.15% | [6] 8.65%

NN1CCN(CCO)CC1
inactive: [1] -0.1% | [2] -39.6% | [3] -3.3% | [4] 12.2% | [5] -4% | [6] 21.6%

CC(C)(Oc1ccc(C(=O)c2ccc(Cl)cc2)cc1Cl)C(=O)N1CCN(c2ccccc2)CC1
inactive: [1] 2% | [2] -46.1% | [3] -0.85% | [4] -55% | [5] -9.2% | [6] -5.9%

O=C(F)c1cccc2ccccc12
inactive: [1] -25.9% | [2] -14.7% | [3] -1% | [4] 7.6% | [5] -19.6% | [6] -31.3%

O=C1CCCC/C1=C/C=C/c1ccccc1
inactive: [1] 10.1% | [2] 21.8% | [3] 23.1% | [4] -33.5% | [5] -29.9% | [6] 6.75%

CNC(=O)NC(c1ccc(F)cc1)c1cc2c(cc1O)OCO2 (stereo not given)
inactive: [1] -2.2% | [2] -16.4% | [3] -2.4% | [4] 12.6% | [5] -1.8% | [6] 12.4%
